Here are results for 5 molecules from PubChem BioAssay (NCATS).

The target of experiment [1] is Glucocorticoid receptor (Homo sapiens) (UniProt P04150). The experiment in a line: qHTS assay for small molecule agonists of glucocorticoid receptor signaling (AID 588532; active = well fitted curve in the direction sought with a large enough effect in the signal ratio, with a control signal flat; the % refers to the signal ratio;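 note: 100% = dexamethasone at 0.1 µM and 0% = DMSO only wells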). The following applies: HeLa MMTV-bla, beta-lactamase ratio, agonist, 18 h; activation: stronger effect = higher value, percent of dexamethasone control, DMSO zero. A digest of the protocol: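 Titration series, up to 92 uM, applied to GRE-bla HeLa cells for 18 h at 37 C. Detection by CCF4 FRET substrate after 2 h at RT.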
Sequence of Glucocorticoid receptor (Homo sapiens) (P04150 whole entry, looked up): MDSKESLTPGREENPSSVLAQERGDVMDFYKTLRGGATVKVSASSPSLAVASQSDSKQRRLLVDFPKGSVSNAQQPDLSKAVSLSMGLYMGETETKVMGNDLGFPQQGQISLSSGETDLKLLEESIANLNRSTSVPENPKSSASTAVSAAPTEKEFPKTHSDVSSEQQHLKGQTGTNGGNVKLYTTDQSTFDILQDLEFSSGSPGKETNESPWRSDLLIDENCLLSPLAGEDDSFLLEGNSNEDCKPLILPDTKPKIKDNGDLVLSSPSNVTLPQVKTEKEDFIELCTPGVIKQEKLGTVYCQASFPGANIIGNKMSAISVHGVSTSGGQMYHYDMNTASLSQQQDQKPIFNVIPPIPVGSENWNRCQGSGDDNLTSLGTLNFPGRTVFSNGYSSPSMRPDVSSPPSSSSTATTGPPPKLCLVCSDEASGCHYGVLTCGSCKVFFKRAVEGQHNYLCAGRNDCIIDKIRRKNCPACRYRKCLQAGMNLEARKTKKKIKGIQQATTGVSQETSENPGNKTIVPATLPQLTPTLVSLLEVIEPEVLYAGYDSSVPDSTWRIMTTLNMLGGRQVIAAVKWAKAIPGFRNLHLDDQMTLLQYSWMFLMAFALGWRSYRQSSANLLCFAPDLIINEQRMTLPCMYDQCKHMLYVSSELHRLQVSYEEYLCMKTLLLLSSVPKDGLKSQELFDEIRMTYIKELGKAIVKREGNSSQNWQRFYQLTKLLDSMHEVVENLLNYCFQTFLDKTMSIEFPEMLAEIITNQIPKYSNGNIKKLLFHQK
On the technique in general: In qHTS, concentration-response curves come from the screen itself.

The target of experiment [2] is Peroxisome proliferator-activated receptor delta (Homo sapiens) (UniProt Q03181). Description: qHTS assay for small molecule agonists of peroxisome proliferator-activated receptor delta signaling (AID 588534).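 Note: 0% = DMSO basal wells and 100% = positive control agonist at 10 µM.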 The essentials: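 Agonist-mode beta-lactamase reporter readout (CCF4 dye, 2 h at RT) after 18 h at 37 °C exposure to a titration; Hill-equation fitting gave EC50 and maximal response.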
Sequence of Peroxisome proliferator-activated receptor delta (Homo sapiens) (Q03181 whole entry, looked up): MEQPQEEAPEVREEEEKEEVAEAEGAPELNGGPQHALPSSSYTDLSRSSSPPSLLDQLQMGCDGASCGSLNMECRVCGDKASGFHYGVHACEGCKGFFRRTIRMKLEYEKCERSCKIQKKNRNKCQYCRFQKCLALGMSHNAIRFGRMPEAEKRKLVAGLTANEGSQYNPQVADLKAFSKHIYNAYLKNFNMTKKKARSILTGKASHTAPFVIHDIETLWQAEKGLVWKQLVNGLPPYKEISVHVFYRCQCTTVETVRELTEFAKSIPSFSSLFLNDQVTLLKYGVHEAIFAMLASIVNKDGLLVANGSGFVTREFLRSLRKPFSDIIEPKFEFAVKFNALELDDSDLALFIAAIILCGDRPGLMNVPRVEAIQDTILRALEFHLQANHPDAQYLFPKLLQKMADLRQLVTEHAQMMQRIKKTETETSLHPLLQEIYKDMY

Experiment [3] addresses Peroxisome proliferator-activated receptor gamma (Homo sapiens) (UniProt P37231). Description: qHTS assay for small molecule agonists of peroxisome proliferator-activated receptor gamma signaling (AID 588536; active = well fitted curve in the direction sought with a large enough effect in the signal ratio, with a control signal flat, not every such curve was filed as active; the % refers to the signal ratio;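 note: 0% = DMSO basal wells and 100% = rosiglitazone at 2 µM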). The essentials:
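Using GeneBLAzer HEK293 cells, response was quantified by CCF4 fluorescence and normalized between basal DMSO (0%) and rosiglitazone 2 uM (100%); curves yielded half-maximal stimulation concentration and efficacy.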

The target is the same in experiment [4]. Description: qHTS assay for small molecule antagonists of peroxisome proliferator-activated receptor gamma signaling (AID 588537; active = well fitted inhibition curve with a large enough effect in the signal ratio, with a control signal flat, not every such curve was filed as active; the % refers to the signal ratio;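 note: reporter cells co-stimulated with 50 nM rosiglitazone agonist during compound treatment; % of control where 0% means no effect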). A digest of the protocol: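 Compounds are tested as concentration series for inhibition of rosiglitazone-driven (50 nM) reporter expression in GeneBLAzer PPAR-gamma-UAS-bla HEK293 cells. After 16 h at 37 C, CCF4 substrate is added for 2 h at room temperature and blue/green fluorescence is measured.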

For experiment [5], the target named is Vitamin D3 receptor (Homo sapiens) (UniProt P11473). The experiment in a line: qHTS assay for small molecule antagonists of vitamin D receptor signaling (AID 588541).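 Note: receptor activated by calcitriol during compound treatment; series mostly up to about 77 µM; % is set by controls: 0 for no effect and ±100 for the full control effect.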 The essentials: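 VDR-UAS-bla HEK293T cells (2000/well, 2% charcoal-stripped FBS) were treated with titrated compounds plus 1-alpha,25-dihydroxyvitamin D3 (50 nM or 3 nM final) for 16 h at 37 C. CCF4 beta-lactamase fluorescence was read; Hill fits gave IC50.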
Sequence of Vitamin D3 receptor (Homo sapiens) (P11473 whole entry, looked up): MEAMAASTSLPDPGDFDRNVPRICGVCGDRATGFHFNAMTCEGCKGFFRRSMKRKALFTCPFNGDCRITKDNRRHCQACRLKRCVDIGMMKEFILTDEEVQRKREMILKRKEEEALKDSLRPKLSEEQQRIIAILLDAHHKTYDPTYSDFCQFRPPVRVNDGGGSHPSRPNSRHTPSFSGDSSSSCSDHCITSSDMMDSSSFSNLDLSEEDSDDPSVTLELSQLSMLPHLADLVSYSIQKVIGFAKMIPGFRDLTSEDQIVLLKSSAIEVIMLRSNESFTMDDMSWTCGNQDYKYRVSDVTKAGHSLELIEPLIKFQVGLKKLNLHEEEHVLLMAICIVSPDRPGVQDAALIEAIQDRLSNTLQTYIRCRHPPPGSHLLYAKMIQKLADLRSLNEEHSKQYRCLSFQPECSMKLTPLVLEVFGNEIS

The target is the same in experiment [6]. The experiment in a line: qHTS assay for small molecule agonists of vitamin D receptor signaling (AID 588543).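 Note: 0% = DMSO basal and 100% = reference agonist control.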 A digest of the protocol:
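GeneBLAzer VDR-UAS-bla HEK293T cells in 2% charcoal-stripped FBS medium were dosed with compound titrations for 16 h at 37 °C; CCF4 β-lactamase readout (405 nm ex, 460/530 nm em). EC50 and efficacy from Hill fits, normalized to 50 nM calcitriol (100%) and DMSO (0%).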

Experiment [7] addresses Retinoic acid receptor RXR-alpha (Homo sapiens) (UniProt P19793). Description: qHTS assay for small molecule agonists of retinoid X receptor alpha signaling (AID 588544).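 For activation: 0% = DMSO basal wells and 100% = reference agonist.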
Experiment [8] can be described thus: qHTS assay for small molecule antagonists of retinoid X receptor alpha signaling (AID 588546; active = well fitted inhibition curve with a large enough effect in the signal ratio, with a control signal flat, not every such curve was filed as active; the % refers to the signal ratio;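 note: cells stimulated with 9-cis-retinoic acid as agonist; % is set by controls: 0 for no effect and ±100 for the full control effect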). The following applies: HEK293T RXRa-UAS-bla, beta-lactamase ratio, antagonist mode; measured here: W530 green channel, cytotoxicity proxy. The essentials: (§1)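 Beta-lactamase reporter inhibition, read as CCF4 fluorescence ratio (ex 405, em 460/530 nm) after 2 h at RT. HEK293T UAS-bla cells, 2500/well, were stimulated with 9-cis-RA at 500 or 100 nM final alongside test compound for 18 h at 37 C.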

The target of experiment [9] is Retinoic acid receptor RXR-alpha (Homo sapiens) (UniProt P19793). The experiment is described as above. The following applies: HEK293T RXRa-UAS-bla, beta-lactamase ratio, antagonist mode. A digest of the protocol:
as §1

The nature of experiment [10]: qHTS assay for environmental chemicals that activate the Aryl hydrocarbon Receptor (AhR) signaling pathway (AID 651777; active = well fitted curve in the direction sought with a large enough effect; an effect the other way counts as inactive or inconclusive; note: % of control where 0% means no effect; nearly all actives have a fitted effect of over 15% in size). As to conditions: 1A2-DRE human hepatoma cells, luciferase, 24 h; activation: stronger effect = higher value. A digest of the protocol:
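AhR activation is scored as a rise in luciferase from a stable DRE–CYP1A2 promoter construct in human hepatoma cells. Treatment lasts 24 hr at 37 C; detection uses One-Glo after 30 min at room temperature.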

Experiment [11] concerns the target Peroxisome proliferator-activated receptor alpha (Homo sapiens) (UniProt Q07869). The experiment in a line: qHTS assay for small molecule agonists of the peroxisome proliferator-activated receptor alpha (PPARalpha) signaling pathway (AID 651778; active = well fitted curve in the direction sought with a large enough effect; an effect the other way counts as inactive or inconclusive; note: % of control where 0% means no effect). As to conditions: PathHunter PPARalpha complementation, chemiluminescence, 6 h; max response: stronger effect = higher value. The essentials:
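Cells plated at 2,000/well and held overnight at 37 C, 5% CO2, then compound added by pin tool for 6 hr; after PathHunter detection reagent and 60 min at room temperature, chemiluminescence from enzyme complementation was read.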

Experiment [12] is described as follows: qHTS assay for small molecule agonists of the antioxidant response element (ARE) signaling pathway measured by Nrf2-dependant transcriptional activity (AID 720636; active = well fitted curve in the direction sought with a large enough effect in the repeat runs; an effect the other way counts as inactive or inconclusive;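 note: HepG2 cells with an ARE-driven luciferase reporter; % of control where 0% means no effect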). A digest of the protocol: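 First, ARE-luc HepG2 cells attached for 6 hr at 37 C in 1% dialyzed FBS medium. Next, compound or DMSO was added and incubated 16 hr. Finally, ONE-Glo reagent was added and luminescence measured after 30 min.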

Experiment [13] is described as follows: qHTS assay for small molecule agonists of the antioxidant response element (ARE) signaling pathway measured by Nrf2-dependant transcriptional activity - cell viability counter screen (AID 720653; active = well fitted curve in the direction sought with a large enough effect in the repeat runs; an effect the other way counts as inactive or inconclusive; note: % is set by controls: 0 for no effect and ±100 for the full control effect). The following applies: ARE-bla HepG2 viability, CellTiter-Glo ATP luminescence, 16 h; max response: stronger effect = lower value. The essentials:
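ARE-bla HepG2 cells (2,000/well) rested 5 hrs at 37C/5% CO2, then exposed to compounds in DMSO for 16 hrs. Viability was read in the same wells as intracellular ATP by luminescence, 30 min at room temperature after reagent addition.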

The target of experiment [14] is Nuclear receptor subfamily 1 group I member 2 (Rattus norvegicus) (UniProt Q9R1A7). Description: qHTS assay for small molecule activators of the rat pregnane X receptor (rPXR) signaling pathway (AID 651751; call rule not given here; note: 0% is about no effect). The following applies: rPXR reporter cells, luciferase (One-Glo), 24 h.
Sequence of Nuclear receptor subfamily 1 group I member 2 (Rattus norvegicus) (Q9R1A7 whole entry, looked up): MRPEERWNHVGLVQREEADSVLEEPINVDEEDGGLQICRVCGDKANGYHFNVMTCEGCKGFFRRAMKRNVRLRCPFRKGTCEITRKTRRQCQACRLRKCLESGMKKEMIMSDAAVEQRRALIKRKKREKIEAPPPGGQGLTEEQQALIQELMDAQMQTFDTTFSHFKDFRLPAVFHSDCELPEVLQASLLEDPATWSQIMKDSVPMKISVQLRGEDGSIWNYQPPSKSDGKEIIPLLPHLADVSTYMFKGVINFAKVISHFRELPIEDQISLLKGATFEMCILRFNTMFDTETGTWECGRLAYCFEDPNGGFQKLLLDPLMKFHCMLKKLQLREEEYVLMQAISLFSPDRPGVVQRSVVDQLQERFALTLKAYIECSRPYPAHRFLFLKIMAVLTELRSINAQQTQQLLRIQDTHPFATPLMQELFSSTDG
Experiment [15] can be described thus: qHTS assay for small molecule antagonists of peroxisome proliferator-activated receptor delta signaling (AID 588535; active = well fitted inhibition curve with a large enough effect in the signal ratio, with a control signal flat, not every such curve was filed as active; the % refers to the signal ratio;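 for max response: cells co-treated with a PPAR-delta agonist as stimulator during compound exposure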). As to conditions: HEK293T PPARd-UAS-bla, beta-lactamase FRET ratio, 18 h; 460 nm channel. The essentials:
(§2)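 Inhibition of PPAR-delta response element-driven beta-lactamase expression is measured in HEK293T cells exposed to a compound titration series for 18 hrs at 37 C. Half-maximal inhibition comes from Hill equation fitting.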

The target in experiment [16] is Peroxisome proliferator-activated receptor delta (Homo sapiens) (UniProt Q03181). Described as above. The essentials: as §2
Experiment [17] concerns the target Thyroid hormone receptor beta (Homo sapiens) (UniProt P10828). The experiment in a line: qHTS assay for small molecule agonists of thyroid hormone receptor beta signaling (AID 588545).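 Note: 0% = DMSO only and 100% = 10 nM T3.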 The essentials:
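TR-UAS-bla-GripTite HEK 293 cells in medium with 2% charcoal/dextran FBS, 0.1 mM NEAA and 1 mM sodium pyruvate were treated with titrated compounds for 18 hrs at 37 C. Beta-lactamase reporter was read with CCF4 dye (ex 405, em 460/530 nm); EC50 from Hill fits.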

The nature of experiment [18]: qHTS assay for small molecule activators of the p53 signaling pathway (AID 651743; active = well fitted activation curve with a large enough effect in the signal ratio, not every such curve was filed as active; the % refers to the signal ratio; note: series mostly up to about 92 µM; % of control where 0% means no effect). The following applies: HCT-116 p53RE-bla, beta-lactamase FRET ratio, 16 h; activation: stronger effect = higher value. A digest of the protocol:
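Agonist-mode quantitative HTS in HCT-116 cells carrying a p53-response-element beta-lactamase reporter; 16 h compound treatment at 37 C, then FRET substrate loading for 2 h at room temperature and fluorescence read.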

Experiment [19] can be described thus: qHTS assay for small molecule activators of the nuclear factor-kappa B (NF-kB) signaling pathway (AID 651749; active = well fitted activation curve with a large enough effect in the signal ratio; the % refers to the signal ratio; note: series mostly up to about 77 µM; % of control where 0% means no effect). The following applies: NF-kB-bla ME-180 cells, beta-lactamase FRET ratio, 16 h; activation: stronger effect = higher value. A digest of the protocol:
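Human ME-180 cervical cells with an NF-kB-bla construct; compounds added via 23 nL pin transfer, DMSO as vehicle; incubation 16 hr. Reporter activity measured by FRET disruption.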

The nature of experiment [20]: qHTS assay for cell viability of HEK293 cells (AID 743288; active = well fitted curve in the direction sought with a large enough effect; an effect the other way counts as inactive or inconclusive; note: % is set by controls: 0 for no effect and ±100 for the full control effect; nearly all actives have a fitted effect of over 50% in size). The following applies: ATP luminescence (CellTiter-Glo), 18 h; max response: stronger effect = lower value. The essentials:
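After 18 h compound exposure at 37 C, parental HEK293 cells (2,000/well) are lysed with CellTiter-Glo and luminescence is read following 30 min at room temperature.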

The nature of experiment [21]: qHTS assay for cell viability of the p53RE-bla HCT-116 cell line (AID 743292; active = well fitted curve in the direction sought with a large enough effect; an effect the other way counts as inactive or inconclusive; note: % is set by controls: 0 for no effect and ±100 for the full control effect; nearly all actives have a fitted effect of over 55% in size). A digest of the protocol:
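Quantitative high-throughput format: compounds in DMSO were pinned onto p53RE-bla HCT-116 cells (4,000/well) and incubated 16 h at 37 C. Total intracellular ATP, read by CellTiter-Glo luminescence, reflects viable cell number.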

The target in experiment [22] is Glucocorticoid receptor (Homo sapiens) (UniProt P04150). Description: qHTS assay for small molecule antagonists of glucocorticoid receptor signaling (AID 588533; active = well fitted inhibition curve with a large enough effect in the signal ratio, with a control signal flat, not every such curve was filed as active; the % refers to the signal ratio;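 note: cells stimulated with 2 nM dexamethasone as agonist; % is set by controls: 0 for no effect and ±100 for the full control effect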). A digest of the protocol: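 Antagonist-mode qHTS: compound titrations added to GRE-bla HeLa cells, then dexamethasone 2 nM final; 18 h, 37 C. CCF4 FRET fluorescence normalized to dexamethasone and DMSO; IC50 from Hill fit.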

Experiment [23] can be described thus: qHTS assay for small molecule agonists of retinoid X receptor alpha signaling (AID 588544).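 For activation: 0% = DMSO basal wells and 100% = reference agonist.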 As to conditions: HEK293T RXRa-UAS-bla, beta-lactamase reporter, 18 h; 530 nm emission.
The target of experiment [24] is Thyroid hormone receptor beta (Homo sapiens) (UniProt P10828). Description: qHTS assay for small molecule antagonists of thyroid hormone receptor beta signaling (AID 588547; active = well fitted inhibition curve with a large enough effect in the signal ratio, with a control signal flat, not every such curve was filed as active; the % refers to the signal ratio). As to conditions: TR-UAS-bla HEK293, beta-lactamase ratio, antagonist mode, 18 h. The essentials: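 TR-UAS-bla GripTite HEK293 cells in 2% charcoal/dextran FBS medium were preincubated 4 h at 37 C, given compound (0.59 nM to 92 uM) plus 0.4 nM T3 (final) for 18 h, then CCF4 for 2 h at RT; Hill fit gave IC50.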
Sequence of Thyroid hormone receptor beta (Homo sapiens) (P10828 whole entry, looked up): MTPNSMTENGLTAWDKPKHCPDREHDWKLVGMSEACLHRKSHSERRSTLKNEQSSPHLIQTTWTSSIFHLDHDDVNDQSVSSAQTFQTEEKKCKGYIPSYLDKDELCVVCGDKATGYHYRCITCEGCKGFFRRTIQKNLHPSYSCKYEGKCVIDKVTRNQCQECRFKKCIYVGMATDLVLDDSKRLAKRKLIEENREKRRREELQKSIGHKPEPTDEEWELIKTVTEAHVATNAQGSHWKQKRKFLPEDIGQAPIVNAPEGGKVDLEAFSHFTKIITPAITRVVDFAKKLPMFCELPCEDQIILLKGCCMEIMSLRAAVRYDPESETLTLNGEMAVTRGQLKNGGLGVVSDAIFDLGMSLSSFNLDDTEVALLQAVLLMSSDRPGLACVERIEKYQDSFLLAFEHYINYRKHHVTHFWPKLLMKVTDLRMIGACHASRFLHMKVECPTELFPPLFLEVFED

Experiment [25] is described as follows: qHTS assay for small molecule activators of the human pregnane X receptor (PXR) signaling pathway (AID 720659; call rule not given here; note: 0% is about no effect).

Inconclusive results are not listed. The source made the active and inactive calls. Unless noted, calls come from the whole dose curve.

Sequence of Peroxisome proliferator-activated receptor alpha (Homo sapiens) (Q07869 whole entry, looked up): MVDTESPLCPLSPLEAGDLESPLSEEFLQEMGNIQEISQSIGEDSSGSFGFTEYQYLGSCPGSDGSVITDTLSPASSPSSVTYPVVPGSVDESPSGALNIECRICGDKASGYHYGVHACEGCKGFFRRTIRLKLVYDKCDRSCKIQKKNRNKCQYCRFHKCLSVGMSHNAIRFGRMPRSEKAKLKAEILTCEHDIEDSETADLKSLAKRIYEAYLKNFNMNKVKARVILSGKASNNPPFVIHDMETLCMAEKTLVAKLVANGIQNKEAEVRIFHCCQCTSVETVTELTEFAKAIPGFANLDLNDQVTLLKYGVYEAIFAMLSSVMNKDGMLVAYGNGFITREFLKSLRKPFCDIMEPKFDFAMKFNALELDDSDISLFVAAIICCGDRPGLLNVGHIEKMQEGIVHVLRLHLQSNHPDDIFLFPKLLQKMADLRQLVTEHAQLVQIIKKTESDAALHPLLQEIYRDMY
Sequence of Retinoic acid receptor RXR-alpha (Homo sapiens) (P19793 whole entry, looked up): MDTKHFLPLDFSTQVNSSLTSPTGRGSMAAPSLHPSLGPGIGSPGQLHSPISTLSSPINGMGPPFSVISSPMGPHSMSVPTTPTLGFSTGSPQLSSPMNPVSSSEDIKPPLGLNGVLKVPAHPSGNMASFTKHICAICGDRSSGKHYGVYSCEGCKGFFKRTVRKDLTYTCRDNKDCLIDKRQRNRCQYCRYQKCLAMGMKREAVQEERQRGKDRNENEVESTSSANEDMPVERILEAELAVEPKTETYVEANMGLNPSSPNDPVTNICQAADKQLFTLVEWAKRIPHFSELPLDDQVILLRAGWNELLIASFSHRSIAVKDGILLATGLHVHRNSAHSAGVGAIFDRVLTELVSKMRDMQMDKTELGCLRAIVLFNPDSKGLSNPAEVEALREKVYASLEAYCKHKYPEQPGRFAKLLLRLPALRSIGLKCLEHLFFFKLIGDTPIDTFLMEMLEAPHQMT
Sequence of Peroxisome proliferator-activated receptor gamma (Homo sapiens) (P37231 whole entry, looked up): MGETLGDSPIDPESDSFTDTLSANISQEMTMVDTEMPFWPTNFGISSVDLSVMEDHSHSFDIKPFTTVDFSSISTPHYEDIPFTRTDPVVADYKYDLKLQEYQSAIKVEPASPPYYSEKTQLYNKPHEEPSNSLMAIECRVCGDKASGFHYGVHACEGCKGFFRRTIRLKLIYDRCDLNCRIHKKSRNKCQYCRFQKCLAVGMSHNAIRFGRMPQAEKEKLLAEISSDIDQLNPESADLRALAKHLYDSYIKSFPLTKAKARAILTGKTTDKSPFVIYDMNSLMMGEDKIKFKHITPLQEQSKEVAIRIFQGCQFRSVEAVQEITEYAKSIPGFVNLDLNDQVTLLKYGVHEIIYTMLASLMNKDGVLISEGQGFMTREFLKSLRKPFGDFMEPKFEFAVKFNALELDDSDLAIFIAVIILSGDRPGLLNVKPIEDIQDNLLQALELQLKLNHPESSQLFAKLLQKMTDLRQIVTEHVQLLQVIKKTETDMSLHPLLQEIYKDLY

In the case of `Cn1c(-c2ccccc2)cc(-c2ccccc2)[n+]1C`, the activation in experiment [1] was -9.09% (inactive); in experiment [10], -2.45% (inactive). Also, the molecule was classed as inactive in experiment [2] and in experiment [6]. Moreover, the Potency result in [3], in experiment [4], in [5], in experiment [7] and in [12] was “inactive” each time. Also, the max response in experiment [8] is 17.2%; in experiment [9], -10.3% (inactive); in experiment [11], -0.162% (inactive); in experiment [13], -21.3% (inactive); in [14] it was -12.3% (inactive).

As for `Oc1ccc(C(c2ccc(O)cc2)(C(F)(F)F)C(F)(F)F)cc1`, the activation in experiment [1] is -15.3% (inactive); in [18], 22.5% (inactive); in experiment [19], -2.42% (inactive); in experiment [10], 0.672% (inactive). Besides, the outcome in [2] and in experiment [6] was inactive. The max response in experiment [15] is -38.3%; in [11] it was -3.57% (inactive); in experiment [13], -1.13% (inactive); in experiment [20], -18.6% (inactive); in experiment [14], 0.831% (inactive). Besides, the Potency entry in experiment [16], in experiment [5], in experiment [17], in experiment [12] and in experiment [21] was “inactive” in each case.

As for `CC1(C)C(C=C(Cl)Cl)[C@H]1C(=O)OCc1cccc(Oc2ccccc2)c1` (some centres undefined), the activation in [1] is 0.728% (inactive); in experiment [10], 0.692% (inactive). The molecule was classed as inactive in experiment [6]. Moreover, the Potency entry in [7] was “inactive”.

As to `Cc1cc(C)nc(Nc2ccccc2)n1`, the activation in experiment [1] is -19% (inactive); in experiment [18], -0.291% (inactive); in [19] it was -2.63% (inactive); in [10], 7.09% (inactive). The Potency result in experiment [22], in experiment [16], in experiment [3], in experiment [4], in experiment [5] and in [7] was “inactive” in each case. Moreover, the Potency entry in experiment [17] and in [21] was “inactive” each time. Also, the molecule was called inactive in [2], in [6] and in experiment [25]. In addition, the max response is -19.7% in experiment [15]; 1.3% in experiment [23]; -7.16% in [8]; -45.9% (inactive) in experiment [9]; 5.23% (inactive) in experiment [11]; -4.46% (inactive) in experiment [13]. Also, the values for the max response in [20] and in [14] were -15.1% (inactive) and 11.4% (inactive), respectively. Also, the activity change % (negative = inhibition) in experiment [24] was -4.91% (inactive).

On to `CC/C(=N\OC/C=C/Cl)C1=C(O)CC(C2CCOCC2)CC1=O` (centres undefined), for which the Potency entry in [22], in experiment [3], in experiment [4], in experiment [5], in experiment [7] and in [17] was “inactive” in each case. In addition, the Potency entry in experiment [12] and in experiment [21] was “inactive” throughout. Moreover, the molecule was classed as inactive in experiment [2], in [6] and in experiment [25]. For the same molecule, the max response in experiment [15] is 17.7%; in [23], -4.82%; in experiment [8] it was 0.449%; in experiment [9], 3.36% (inactive); in experiment [11] it was -0.709% (inactive); in experiment [13], 1.41% (inactive). Further, the activity change % (negative = inhibition) in experiment [24] was -7.66% (inactive). The results for the activation in experiment [18], in experiment [19] and in [10] were -3.67% (inactive), -1.9% (inactive) and 0.936% (inactive), respectively.
